Most compounds without a hit are left out; they make up all but 2.1% or so of the library.
TDP43 rescue – qHTS of TDP-43 Inhibitors; TDP-43 expressing yeast growth rescue, BacTiter-Glo, 24 h; Potency, µM (top dose mostly 46.1 µM), inactives show at the top dose growth rescue (activation), hits mostly activators; hit rate 1.8% among 410,000; AID 652104, 2013; note: % of control where 0% means no effect; nearly all actives have a fitted effect of over 50% in size
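Cell-based yeast growth screen: TDP-43 expression induced in galactose, inoculum OD600=0.02 after raffinose pregrowth to mid-log. Read-out BacTiter-Glo luminescence at 24 hr, 30 deg C; inhibition of toxicity seen as signal increase.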
aSyn rescue – qHTS of alpha-syn Inhibitors; Yeast expressing alpha-synuclein, growth rescue, BacTiter-Glo, 24 h; Potency, µM (titrated, usually from 46.1 µM), for the others: at the top dose growth rescue (activation), most hits filed as activators; hit rate 0.14% among 370,000; AID 652106, 2013; note: % of control where 0% means no effect; nearly all actives have a fitted effect of over 65% in size
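Galactose-induced alpha-syn yeast (OD600=0.02, raffinose-pregrown) + pinned cpd, 24 hr, 30 deg C; growth by BacTiter-Glo luminescence. Growth restoration scores as activation.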
FUS suppressor – qHTS for Suppressors of FUS Proteinopathy: Primary screen using FUS-linked yeast assay; AID 1347120, 2019; Potency, µM (highest dose often 76.6 µM), actives largely listed as activators; hit rate 0.24% among 390,000; S. cerevisiae FUS-expressing, growth rescue, OD600, 24 h;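 note: plate controls were DMSO vehicle for no effect and reference control for full effect; nearly all actives have a fitted effect of over 55% in size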
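Quantitative HTS measuring growth restoration of FUS-toxic yeast. Galactose-induced cells (OD 0.005) were exposed 24hr at 30C to compounds at several concentrations, then absorbance at 600 nm was recorded.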
Abeta yeast res – qHTS for compounds that reverse cellular toxicity of Amyloid beta (A-beta) peptide in yeast: Primary Screen | yeast expressing A-beta42, growth rescue, OD600, 48 h; response scale: 0% DMSO, 100% iron-clioquinol control | Potency, µM (titrated, usually from 46.1 µM), hits mostly activators | hit rate 0.063% among 410,000 | AID 1347071, 2019; note: nearly all actives have a fitted effect of over 55% in size
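Yeast A-beta toxicity model in growth medium with pinned compounds, 48 h at 30 C; growth read as absorbance at 600 nm. Normalized to FeCl3/clioquinol equimolar mix (positive) and DMSO (negative).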
* = called active by the depositor. Calls come from the whole dose curve; as a rule, active = well fitted curve in the direction sought with a large enough effect; inconclusive = small, poorly fitted or top-dose-only effect, or another doubt; inactive = no such curve, though single readings can be large; an effect the other way counts as inactive or inconclusive. Potency is the fitted concentration of half-maximal effect.

Screening C/C(=N\NC(=O)COc1ccccc1-c1ccccc1)c1cccnc1 returned TDP43 rescue 22%, aSyn rescue 8%, FUS suppressor inactive and Abeta yeast res inactive.
Screening CCCCCCCCOC(=O)c1cc([N+](=O)[O-])c(Sc2ncnc3nc[nH]c23)c([N+](=O)[O-])c1 returned TDP43 rescue 13µM*, aSyn rescue -64% and Abeta yeast res inactive.
Screening Cc1cccc(Nc2nc(-c3ccccc3)nc3ccccc23)c1 returned TDP43 rescue 25µM*, FUS suppressor inactive and Abeta yeast res inactive.
Screening O=C(O)/C=C/C(=O)Nc1ccc2c(c1)C(=O)c1ccccc1C2=O returned TDP43 rescue inconclusive, aSyn rescue 22µM*, FUS suppressor inactive and Abeta yeast res inconclusive.
Screening CCCS(=O)(=O)NCCc1sc2nc(-c3ccc(F)cc3)nn2c1C returned TDP43 rescue 24%, FUS suppressor inactive and Abeta yeast res inactive.
CCOc1ccc(N2CC(c3nc4ccccc4n3CCCOc3ccccc3)CC2=O)cc1 (stereo not given) was read as TDP43 rescue inconclusive, FUS suppressor inconclusive and Abeta yeast res inactive.
Screening Cc1cc(C)cc(C(=O)O/N=C(\N)c2ccc(Br)cc2)c1 returned TDP43 rescue 35µM*, aSyn rescue 1%, FUS suppressor inactive and Abeta yeast res inactive.
Screening CCC1(C)NC(c2ccc3c(c2)OCO3)=CC(c2ccccc2O)N1 (stereo not given) returned aSyn rescue -8%.
O=[N+]([O-])c1ccc(Oc2ccc(S(=O)(=O)Nc3ccccc3)cc2)cc1 was read as TDP43 rescue 2.8µM*, aSyn rescue 3%, FUS suppressor inactive and Abeta yeast res inactive.
COc1ccc(NC(=O)C(=O)NCCc2csc(-c3ccc(Cl)cc3)n2)cc1 was read as TDP43 rescue 10%, FUS suppressor inactive and Abeta yeast res inactive.
`CC1(C(=O)OCC(=O)NCc2ccc(Cl)cc2)CC1(Cl)Cl` (stereo not given) gave TDP43 rescue 14µM*, aSyn rescue 10% and Abeta yeast res inactive.
For O=C(Nc1ccc2c(c1)OCCO2)C(c1cc2ccccc2o1)N1CCC(Cc2ccccc2)CC1 (stereo not given) the results were TDP43 rescue 12%, aSyn rescue -14%, FUS suppressor 16µM* and Abeta yeast res inactive.
Screening COC(=O)[C@]12C=CCN1[C@H](c1ccc(C(F)(F)F)cc1)c1c(c3ccccc3n1S(=O)(=O)c1ccc(C)cc1)C2 returned FUS suppressor inactive.
`COc1ccc2c(c1)OC[C@H]1[C@H]2N2C(=O)c3ccc(C)cc3NC(=O)[C@@]2(C)[C@H]1c1ccccc1` gave TDP43 rescue 1%, aSyn rescue -1%, FUS suppressor inconclusive and Abeta yeast res inactive.
Screening O=Cc1c(Sc2ccccc2)nc2ccccn2c1=O returned TDP43 rescue 13µM*, aSyn rescue 18%, FUS suppressor inactive and Abeta yeast res inactive.
O=C1CC(c2ccc3c(c2)OCO3)c2cc3c(cc2N1)OCO3 (stereo not given) was read as TDP43 rescue 18%, aSyn rescue 1%, FUS suppressor inactive and Abeta yeast res inactive.
`CCN(CC)C(=O)CC[C@H]1CC[C@]2(CCCN(Cc3ccc(N(C)C)cc3)C2)O1` gave FUS suppressor inactive.
Screening COc1ccc(N2CCN(C(=O)CSc3c4c(nc5ccc(Cl)cc35)CCCC4)CC2)cc1 returned TDP43 rescue 32µM*, FUS suppressor inconclusive and Abeta yeast res inactive.
Screening CCC1CCc2c(sc(N)c2C(N)=O)C1 (stereo not given) returned TDP43 rescue 3%, aSyn rescue -10% and Abeta yeast res inactive.
For CCOc1cc2c(cc1/C=C/C(=O)O)OC(C)C2 (stereo not given) the results were TDP43 rescue 22µM*, aSyn rescue -10%, FUS suppressor inactive and Abeta yeast res inactive.
Screening O=C(Nc1ccccc1C(=O)Nc1ccc(Cl)cc1)c1cccnc1 returned TDP43 rescue 14µM*, aSyn rescue -3%, FUS suppressor inactive and Abeta yeast res inactive.
`O=S(=O)(Nc1cccc2ccccc12)c1cccs1` gave TDP43 rescue -2%, aSyn rescue 2%, FUS suppressor inactive and Abeta yeast res inactive.
